# Screens from PubChem.
# The list is not random: actives were taken first. Their share in the collection is about 2.4%.
# POLB inh = qHTS Assay for Inhibitors of DNA Polymerase Beta; P06746; Pol beta primer extension/strand displacement, fluorescence kinetic; Potency, µM (highest dose often 114 µM), for inactives: top-dose activity change, negative = inhibition, hits mostly inhibitors; hit rate 1.3% among 340,000; AID 485314, 2010; also: % is scaled to controls: 0 for no effect and ±100 for the full control effect
#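 Curves were derived by four-parameter Hill fits of normalized qHTS data. The kinetic fluorescent primer-extension read was taken at 0 and 10 min after 50 nM substrate, following a 15 min room-temperature preincubation of 10 nM enzyme with compounds.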
# POLI inh = qHTS for Inhibitors of Polymerase Iota; Potency, µM (titrated, usually from 115 µM), for the others: at the top dose activity, negative = inhibition, hits mostly inhibitors; hit rate 1% among 390,000; DNA polymerase iota (Homo sapiens), Q9UNA4; Pol iota fluorescent replication assay, 10 min
#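 Pol iota at 10 nM preincubated 15 min with compounds at room temperature; reaction started with fluorescent substrate, 50 nM final. Fluorescence read kinetically at 0 and 10 min; buffer-only wells as negative control.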
# FEN1 inhibitor = qHTS Assay for the Inhibitors of Human Flap endonuclease 1 (FEN1); Potency, µM (series often up to 114 µM), for inactives: at the highest dose activity change, negative = inhibition, actives largely listed as inhibitors; hit rate 0.35% among 390,000; P39748; AID 588795, 2011; Recombinant FEN1 flap cleavage, fluorescence, 15 min; also: % is scaled to controls: 0 for no effect and ±100 for the full control effect; nearly all actives have a fitted effect of over 65% in size
#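 Enzyme 10 nM, 15 min RT preincubation with compound; start with substrate 50 nM final; reads at 0 and 15 min; qHTS titration, four-parameter Hill fit.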
# Pol eta inh = qHTS for Inhibitors of Polymerase Eta; DNA polymerase eta (Homo sapiens), Q9Y253; recombinant Pol eta, fluorescent DNA replication assay; Potency, µM (doses to about 114 µM), for the others: top-dose activity change, negative = inhibition, actives largely listed as inhibitors; hit rate 1.2% among 390,000; AID 588591, 2011; also: % is scaled to controls: 0 for no effect and ±100 for the full control effect
#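 Pol eta at 10 nM preincubated with compounds 15 min at room temperature; reaction started with fluorescent substrate (50 nM final) and read kinetically at 0 and 10 min.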
# TDP1 inh = qHTS Assay for Inhibitors of Tyrosyl-DNA Phosphodiesterase (TDP1). recombinant TDP1, AlphaScreen DNA substrate cleavage. Potency, µM (titrated, usually from 130 µM), for inactives: at the top dose activity change, negative = inhibition, most hits filed as inhibitors. hit rate 0.28% among 350,000. AID 485290, 2010; also: % is scaled to controls: 0 for no effect and ±100 for the full control effect; nearly all actives have a fitted effect of over 40% in size
#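 Recombinant E. coli-expressed Tdp1 (1 nM) preincubated with compound 15 min at RT, then 5'-biotin/3'-phosphotyrosine-FITC DNA substrate (15 nM) added for 5 min. AlphaScreen beads (10 ug/ml) added, 10 min RT; tyrosine-FITC cleavage read as signal loss.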
# POLK inh = qHTS for Inhibitors of Polymerase Kappa | hit rate 0.53% among 400,000 | Potency, µM (top dose mostly 107 µM), without a hit: at the top dose activity, negative = inhibition, usual class: inhibitors | purified Pol kappa, fluorescent DNA synthesis assay, 10 min; also: % is scaled to controls: 0 for no effect and ±100 for the full control effect
# Target sequence (Q9UBT6 whole entry, looked up): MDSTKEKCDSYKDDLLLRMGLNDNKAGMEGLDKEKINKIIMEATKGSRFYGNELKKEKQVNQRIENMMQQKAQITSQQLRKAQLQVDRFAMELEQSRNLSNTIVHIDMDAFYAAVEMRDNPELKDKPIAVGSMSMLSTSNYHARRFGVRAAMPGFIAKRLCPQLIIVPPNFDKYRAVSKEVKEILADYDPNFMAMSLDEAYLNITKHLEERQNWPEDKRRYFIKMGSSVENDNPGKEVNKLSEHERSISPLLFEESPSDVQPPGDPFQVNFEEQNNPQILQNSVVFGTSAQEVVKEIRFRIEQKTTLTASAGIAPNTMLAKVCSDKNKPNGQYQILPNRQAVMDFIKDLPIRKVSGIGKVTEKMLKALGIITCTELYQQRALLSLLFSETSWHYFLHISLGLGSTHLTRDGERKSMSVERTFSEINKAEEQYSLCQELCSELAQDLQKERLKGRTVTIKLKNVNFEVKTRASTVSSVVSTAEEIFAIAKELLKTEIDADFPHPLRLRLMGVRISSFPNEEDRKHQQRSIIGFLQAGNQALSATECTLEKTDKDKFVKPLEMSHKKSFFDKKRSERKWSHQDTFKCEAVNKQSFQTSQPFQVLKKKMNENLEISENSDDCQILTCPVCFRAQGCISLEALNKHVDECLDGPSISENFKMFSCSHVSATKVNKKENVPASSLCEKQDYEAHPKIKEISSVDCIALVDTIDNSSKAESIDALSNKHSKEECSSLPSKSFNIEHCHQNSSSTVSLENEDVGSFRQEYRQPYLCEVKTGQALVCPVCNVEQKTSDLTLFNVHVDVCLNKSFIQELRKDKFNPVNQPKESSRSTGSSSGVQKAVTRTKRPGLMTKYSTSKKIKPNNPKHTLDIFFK
#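 Readout: fluorescence, taken kinetically at 0 and 10 min. Conditions: 10 nM Pol kappa, 15 min RT compound preincubation, 50 nM substrate final. Controls: enzyme-free buffer wells.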
# The depositor's hits bear a star; ? = inconclusive; . = no result given; [ ] = another dose, or the depositor's remark. Calls follow the shape of the dose curve; as a rule, active = well fitted curve in the direction sought with a large enough effect; inconclusive = small, poorly fitted or top-dose-only effect, or another doubt; inactive = no such curve, though single readings can be large; an effect the other way counts as inactive or inconclusive. Potency is read from the fitted curve at half-maximal effect.
SMILES,POLB inh,POLI inh,FEN1 inhibitor,Pol eta inh,TDP1 inh,POLK inh
Oc1ccccc1Oc1ncc(Br)c(Cl)n1,22.4µM*,50.1µM*,-17.7%,-3.3%,.,-39.8%
CC(=C\c1ccccc1)/C=C1/SC(=S)N(CCCC(=O)O)C1=O,-14.9%,25.1µM*,?,25.1µM*,.,-25.7%
CN(CCO)c1cc(Sc2nc3ccccc3s2)c2nonc2c1[N+](=O)[O-],7.7%,22.4µM*,-29.0%,-14.2%,4.8%,-16.1%
Cc1cccc(CSc2nc3c(sc4ccccc43)c(=O)n2CCC(=O)NC(C)C)c1,25.1µM*,24.5%,-3.0%,-21.6%,2.3%,-1.8%
Cc1noc(NS(=O)(=O)c2ccc(NC(=O)Nc3ccc(Cl)c(Cl)c3)cc2)c1C,?,?,-3.3%,50.1µM*,10.9%,-3.9%
O=c1cc(-c2ccccc2O)oc2c(O)c(O)ccc12,.,.,.,.,.,0.891µM*
Cn1c(=O)[nH]c(=O)c2c1nc1n2CCN1c1ccccc1,7.5%,79.4µM*,-0.3%,-2.3%,-4.5%,?
O=C(OCC#CCSc1nnc(-c2cccc3ccccc23)o1)c1cc2ccccc2s1,.,.,.,.,-4.1%,.
OC(C[n+]1c(Cl)ccc2ccccc21)c1ccccc1 (configuration not stated),.,?,12.9%,.,.,1.8%
CN(C)c1ccc(/C=C2\C(=N)N3N=C(CC(=O)N4CCCCC4)SC3=NC2=O)cc1,?,50.1µM*,-1.1%,?,-2.4%,?
O=c1cc(-c2ccccc2)oc2ccccc12,.,23.9%,-5.8%,-6.1%,7.6%,3.9%
Cc1ccc(CNCc2c(C(=O)O)c(C)n(Cc3ccc(C)cc3)c2C)cc1,0.2%,37.7%,9.6%,-20.6%,5.1%,-14.2%
O=C(Cc1cccs1)N(c1ccccc1)C1C=CS(=O)(=O)C1 (configuration not stated),?,56.2µM*,-0.9%,-7.9%,-4.4%,-11.0%
CCOc1cc(/C=C/c2cccc[n+]2C)ccc1OCC(=O)Nc1ccc(C)cc1,12.6µM*,?,-5.3%,-19.7%,.,?
CC(C)(C)n1ncc2c(=O)n(Cc3c(F)cc(Cl)cc3F)cnc21,.,15.5%,-15.5%,.,.,-18.8%
COc1ccc(-c2cnc(-c3cccnc3)o2)cc1,.,.,.,.,6.2%,.
C=C1C=C(C(F)F)n2ncc(C(=O)Nc3ccc(Br)cc3C(F)(F)F)c2N1,.,52.3%,-13.4%,.,.,-21.4%
O=C(Nc1ccon1)c1nc[nH]c1C(=O)N1CCN(c2ccccc2)CC1,.,15.7%,-1.9%,-16.0%,2.1%,-5.7%
CCOC(=O)C1=CC(OC(CC)CC)C(NC(C)=O)C(N)C1 (configuration not stated),.,.,.,.,-10.2%[56.1 µM],2.0%[60.1 µM]
CNS(=O)(=O)c1cccc(C(=O)OCC(=O)c2ccc[nH]2)c1,.,39.8µM*,10.2%,44.7µM*,.,-42.1%
O=C1NC(=S)N/C1=C/c1cccc([N+](=O)[O-])c1,4.6%,47.1%,0.1%,?,-2.6%,-4.6%
C=CCN1c2ccccc2[C@]23C[C@@H](C(=O)OC)N(S(=O)(=O)c4ccc(C(F)(F)F)cc4)C2=NC(C(=O)OC)=C(C(=O)OC)[C@H]13,.,.,.,.,9.2%[12.3 µM],.
CSc1nc(=O)[nH]nc1Sc1ccccc1,.,.,.,44.7µM*,.,.
CCc1ccc(C(c2ccccc2)c2c(C)[nH]c3ccccc23)s1 (configuration not stated),4.9%,2.7%,19.0%,-19.9%,-2.6%,-19.1%
